# Assays:
# Assay in all cases: DAPPL (digital affinity profiling via proximity ligation, sequencing); 10 mM Tris-HCl pH 7.5, 50 mM NaCl, 1 mM DTT, 4% glycerol, room temperature, 30 min; GST-TFs on glutathione beads, 16-mer random dsDNA library, 0.1% formaldehyde crosslink after washing; high values mean tight binding
# FEV = target: T1, FEV (Homo sapiens, UniProt Q99581 1-238); conditions: protein: recombinant; tags: N-terminal GST; dsDNA, one strand shown
# T1 sequence: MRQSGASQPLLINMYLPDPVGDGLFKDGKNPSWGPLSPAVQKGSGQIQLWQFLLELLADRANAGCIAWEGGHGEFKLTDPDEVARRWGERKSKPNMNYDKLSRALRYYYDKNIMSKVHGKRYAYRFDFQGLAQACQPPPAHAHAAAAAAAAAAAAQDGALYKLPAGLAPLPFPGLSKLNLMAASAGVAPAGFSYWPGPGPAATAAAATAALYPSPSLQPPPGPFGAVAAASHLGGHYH
# Outline: (§1)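 Binding signal is each hexamer's read frequency for a factor divided by its frequency in the tag-only sample. The factors were GST-fused human transcription factors from yeast, captured on glutathione beads, DNA-barcoded and pooled with that sample. Pools were incubated with 200 nmole of a random double-stranded 16-mer DNA library in Tris/NaCl/DTT/glycerol buffer at room temperature for 30 min, then washed, crosslinked with 0.1% formaldehyde, proximity-ligated with BsaI/T4 ligase (1 h, 37 °C), PCR-amplified and sequenced on an Illumina NextSeq500.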
# ETV5 = ETV5 (Homo sapiens, UniProt P41161 1-510); conditions: protein: recombinant; tags: N-terminal GST; dsDNA, one strand shown
# Sequence of ETV5 (P41161 whole entry): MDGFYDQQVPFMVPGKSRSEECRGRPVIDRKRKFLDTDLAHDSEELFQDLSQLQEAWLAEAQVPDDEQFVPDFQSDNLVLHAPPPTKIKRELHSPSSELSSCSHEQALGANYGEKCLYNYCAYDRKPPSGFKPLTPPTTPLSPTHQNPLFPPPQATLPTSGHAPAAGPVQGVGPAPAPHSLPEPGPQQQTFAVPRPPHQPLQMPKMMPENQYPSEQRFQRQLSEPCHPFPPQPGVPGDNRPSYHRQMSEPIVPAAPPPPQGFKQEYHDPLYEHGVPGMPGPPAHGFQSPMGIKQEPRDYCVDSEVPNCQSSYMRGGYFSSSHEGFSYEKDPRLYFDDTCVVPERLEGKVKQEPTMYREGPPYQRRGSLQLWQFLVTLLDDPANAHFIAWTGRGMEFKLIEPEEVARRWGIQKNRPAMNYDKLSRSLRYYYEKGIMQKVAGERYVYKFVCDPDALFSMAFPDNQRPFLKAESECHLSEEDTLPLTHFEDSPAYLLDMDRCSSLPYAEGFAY
# Outline: as §1
# HSF1 = HSF1 (Homo sapiens, UniProt Q00613 1-529); conditions: protein: recombinant; tags: N-terminal GST; chain copies: 3; dsDNA, one strand shown
# Sequence of HSF1 (Q00613 whole entry): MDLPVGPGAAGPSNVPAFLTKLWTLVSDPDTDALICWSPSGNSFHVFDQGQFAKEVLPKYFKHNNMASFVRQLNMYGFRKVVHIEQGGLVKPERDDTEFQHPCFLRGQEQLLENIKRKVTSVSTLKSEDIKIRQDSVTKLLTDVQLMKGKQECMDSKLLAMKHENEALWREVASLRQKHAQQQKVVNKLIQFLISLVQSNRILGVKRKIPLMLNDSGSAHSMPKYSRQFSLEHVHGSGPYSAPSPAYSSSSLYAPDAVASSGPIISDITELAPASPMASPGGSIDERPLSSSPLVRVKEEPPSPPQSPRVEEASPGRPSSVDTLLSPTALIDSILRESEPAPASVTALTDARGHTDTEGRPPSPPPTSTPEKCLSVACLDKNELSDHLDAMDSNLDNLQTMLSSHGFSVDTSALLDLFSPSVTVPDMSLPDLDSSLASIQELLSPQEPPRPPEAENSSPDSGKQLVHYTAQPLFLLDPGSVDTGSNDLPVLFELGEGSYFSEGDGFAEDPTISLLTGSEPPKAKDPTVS
# Outline: as §1
# SPIC = target: T2, SPIC (Homo sapiens, UniProt Q8N5J4 1-248); conditions: protein: recombinant; tags: N-terminal GST; dsDNA, one strand shown
# T2 sequence: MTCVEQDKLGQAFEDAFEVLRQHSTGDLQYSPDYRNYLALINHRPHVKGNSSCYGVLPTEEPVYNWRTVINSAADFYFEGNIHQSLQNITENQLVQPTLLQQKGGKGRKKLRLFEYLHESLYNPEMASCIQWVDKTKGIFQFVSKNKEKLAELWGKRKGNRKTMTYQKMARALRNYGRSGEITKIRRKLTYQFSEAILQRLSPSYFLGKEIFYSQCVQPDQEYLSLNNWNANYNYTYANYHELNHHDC
# Outline: as §1
# ELF4 = ELF4 (Homo sapiens, UniProt Q99607 1-663); conditions: protein: recombinant; tags: N-terminal GST; dsDNA, one strand shown
# Sequence of ELF4 (Q99607 whole entry): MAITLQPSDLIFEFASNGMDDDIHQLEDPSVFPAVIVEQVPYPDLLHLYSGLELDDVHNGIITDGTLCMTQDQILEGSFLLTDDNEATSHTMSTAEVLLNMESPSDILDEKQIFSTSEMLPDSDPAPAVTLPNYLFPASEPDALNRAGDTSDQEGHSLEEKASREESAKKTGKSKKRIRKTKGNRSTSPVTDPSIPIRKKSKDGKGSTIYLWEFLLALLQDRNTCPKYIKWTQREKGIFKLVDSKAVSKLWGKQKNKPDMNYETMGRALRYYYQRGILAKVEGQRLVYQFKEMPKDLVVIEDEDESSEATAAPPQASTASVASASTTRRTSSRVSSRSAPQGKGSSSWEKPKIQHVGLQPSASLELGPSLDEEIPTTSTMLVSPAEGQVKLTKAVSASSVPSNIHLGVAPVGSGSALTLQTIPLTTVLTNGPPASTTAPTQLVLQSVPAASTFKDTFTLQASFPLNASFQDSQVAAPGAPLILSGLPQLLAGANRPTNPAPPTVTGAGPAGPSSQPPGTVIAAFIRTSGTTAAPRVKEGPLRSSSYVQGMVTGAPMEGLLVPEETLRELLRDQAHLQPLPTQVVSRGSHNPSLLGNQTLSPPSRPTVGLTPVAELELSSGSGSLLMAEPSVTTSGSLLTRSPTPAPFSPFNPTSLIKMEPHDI
# Outline: as §1
# ELK4 = target: T3, ELK4 (Homo sapiens, UniProt P28324-2 1-405); conditions: protein: recombinant; tags: N-terminal GST; dsDNA, one strand shown
# T3 sequence: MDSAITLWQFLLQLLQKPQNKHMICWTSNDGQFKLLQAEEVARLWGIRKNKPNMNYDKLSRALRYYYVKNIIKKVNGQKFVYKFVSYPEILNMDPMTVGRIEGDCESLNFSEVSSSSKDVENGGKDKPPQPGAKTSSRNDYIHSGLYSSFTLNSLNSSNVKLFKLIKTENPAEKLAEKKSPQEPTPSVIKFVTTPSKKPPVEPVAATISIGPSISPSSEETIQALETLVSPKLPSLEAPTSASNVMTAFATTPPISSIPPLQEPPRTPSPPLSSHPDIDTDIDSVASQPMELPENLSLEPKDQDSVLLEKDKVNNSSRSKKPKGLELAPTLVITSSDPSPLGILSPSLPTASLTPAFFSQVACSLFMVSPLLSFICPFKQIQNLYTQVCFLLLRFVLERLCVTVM
# Outline: as §1
# ETV2 = target: T4, ETV2 (Homo sapiens, UniProt O00321 1-342); conditions: protein: recombinant; tags: N-terminal GST; dsDNA, one strand shown
# T4 sequence: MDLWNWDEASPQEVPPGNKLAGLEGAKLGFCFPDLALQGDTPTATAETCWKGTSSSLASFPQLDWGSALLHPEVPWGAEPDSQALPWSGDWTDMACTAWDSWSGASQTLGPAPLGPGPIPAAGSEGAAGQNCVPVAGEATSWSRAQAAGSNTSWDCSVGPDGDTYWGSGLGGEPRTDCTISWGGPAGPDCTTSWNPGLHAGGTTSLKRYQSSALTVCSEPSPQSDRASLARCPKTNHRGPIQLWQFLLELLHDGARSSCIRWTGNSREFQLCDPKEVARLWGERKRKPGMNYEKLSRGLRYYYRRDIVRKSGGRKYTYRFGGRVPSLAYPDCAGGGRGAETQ
# Outline: as §1
# ELF3 = target: T5, ELF3 (Homo sapiens, UniProt P78545 1-371); conditions: protein: recombinant; tags: N-terminal GST; dsDNA, one strand shown
# T5 sequence: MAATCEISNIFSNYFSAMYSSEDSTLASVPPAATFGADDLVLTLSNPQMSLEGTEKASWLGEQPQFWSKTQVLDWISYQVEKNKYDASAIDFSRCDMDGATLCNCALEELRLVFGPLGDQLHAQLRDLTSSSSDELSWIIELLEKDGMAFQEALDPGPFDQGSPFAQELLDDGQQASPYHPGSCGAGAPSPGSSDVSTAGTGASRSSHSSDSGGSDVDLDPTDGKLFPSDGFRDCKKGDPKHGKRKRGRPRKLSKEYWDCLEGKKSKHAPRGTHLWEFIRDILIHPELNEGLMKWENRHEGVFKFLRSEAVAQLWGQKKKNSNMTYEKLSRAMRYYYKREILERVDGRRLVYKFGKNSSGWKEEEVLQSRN
# Outline: as §1
# CRX = CRX (Homo sapiens, UniProt O43186 1-299); conditions: protein: recombinant; tags: N-terminal GST; dsDNA, one strand shown
# Sequence of CRX (O43186 whole entry): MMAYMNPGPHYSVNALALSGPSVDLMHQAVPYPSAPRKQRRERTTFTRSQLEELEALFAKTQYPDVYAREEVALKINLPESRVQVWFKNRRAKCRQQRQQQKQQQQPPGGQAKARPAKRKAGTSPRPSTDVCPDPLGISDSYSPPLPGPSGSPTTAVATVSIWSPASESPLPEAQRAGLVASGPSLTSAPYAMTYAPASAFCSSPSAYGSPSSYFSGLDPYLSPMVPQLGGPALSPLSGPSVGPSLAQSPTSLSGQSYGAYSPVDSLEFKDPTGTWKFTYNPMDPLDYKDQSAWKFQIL
# Outline: as §1
# ETV1 = ETV1 (Homo sapiens, UniProt P50549 1-477); conditions: protein: recombinant; tags: N-terminal GST; dsDNA, one strand shown
# Sequence of ETV1 (P50549 whole entry): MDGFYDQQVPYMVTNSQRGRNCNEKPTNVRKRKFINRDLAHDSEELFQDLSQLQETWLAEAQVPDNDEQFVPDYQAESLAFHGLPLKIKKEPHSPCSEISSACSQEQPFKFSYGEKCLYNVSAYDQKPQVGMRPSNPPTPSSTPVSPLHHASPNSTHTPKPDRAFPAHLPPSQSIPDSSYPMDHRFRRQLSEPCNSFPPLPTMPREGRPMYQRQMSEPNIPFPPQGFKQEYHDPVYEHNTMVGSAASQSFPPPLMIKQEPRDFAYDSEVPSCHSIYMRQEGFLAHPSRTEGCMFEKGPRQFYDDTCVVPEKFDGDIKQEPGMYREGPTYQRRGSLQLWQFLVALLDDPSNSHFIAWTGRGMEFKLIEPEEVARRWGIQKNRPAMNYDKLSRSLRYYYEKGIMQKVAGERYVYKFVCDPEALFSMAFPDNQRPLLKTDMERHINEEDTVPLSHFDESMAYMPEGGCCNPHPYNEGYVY
# Outline: as §1
# ERF = target: T6, ERF (Homo sapiens, UniProt P50548 1-548); conditions: protein: recombinant; tags: N-terminal GST; dsDNA, one strand shown
# T6 sequence: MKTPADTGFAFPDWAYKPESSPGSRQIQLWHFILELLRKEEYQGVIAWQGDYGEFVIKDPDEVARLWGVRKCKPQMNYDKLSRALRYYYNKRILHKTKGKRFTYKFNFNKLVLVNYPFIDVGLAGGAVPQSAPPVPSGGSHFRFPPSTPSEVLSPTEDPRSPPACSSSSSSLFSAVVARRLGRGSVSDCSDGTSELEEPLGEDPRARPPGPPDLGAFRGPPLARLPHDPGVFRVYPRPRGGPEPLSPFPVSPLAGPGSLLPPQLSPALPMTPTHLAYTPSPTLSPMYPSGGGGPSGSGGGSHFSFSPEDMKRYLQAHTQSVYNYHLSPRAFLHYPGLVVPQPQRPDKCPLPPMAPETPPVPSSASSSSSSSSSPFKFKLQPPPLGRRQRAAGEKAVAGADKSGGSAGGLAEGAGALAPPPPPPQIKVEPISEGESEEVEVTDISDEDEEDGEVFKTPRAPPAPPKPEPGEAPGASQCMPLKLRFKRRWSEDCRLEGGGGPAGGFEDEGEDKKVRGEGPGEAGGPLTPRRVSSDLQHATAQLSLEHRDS
# Outline: as §1
# ETV3L = target: T7, ETV3L (Homo sapiens, UniProt Q6ZN32 1-361); conditions: protein: recombinant; tags: N-terminal GST; dsDNA, one strand shown
# T7 sequence: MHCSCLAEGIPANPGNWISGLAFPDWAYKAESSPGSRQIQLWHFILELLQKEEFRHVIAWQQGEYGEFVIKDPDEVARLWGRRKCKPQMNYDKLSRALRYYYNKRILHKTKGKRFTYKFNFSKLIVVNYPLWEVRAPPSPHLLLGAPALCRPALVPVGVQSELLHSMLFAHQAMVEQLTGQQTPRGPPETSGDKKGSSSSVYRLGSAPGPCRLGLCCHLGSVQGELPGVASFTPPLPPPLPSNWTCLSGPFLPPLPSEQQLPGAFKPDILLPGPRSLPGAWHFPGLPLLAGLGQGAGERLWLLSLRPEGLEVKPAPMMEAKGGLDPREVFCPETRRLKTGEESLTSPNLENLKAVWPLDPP
# Outline: as §1
# ETS2 = target: T8, ETS2 (Homo sapiens, UniProt P15036 1-469); conditions: protein: recombinant; tags: N-terminal GST; dsDNA, one strand shown
# T8 sequence: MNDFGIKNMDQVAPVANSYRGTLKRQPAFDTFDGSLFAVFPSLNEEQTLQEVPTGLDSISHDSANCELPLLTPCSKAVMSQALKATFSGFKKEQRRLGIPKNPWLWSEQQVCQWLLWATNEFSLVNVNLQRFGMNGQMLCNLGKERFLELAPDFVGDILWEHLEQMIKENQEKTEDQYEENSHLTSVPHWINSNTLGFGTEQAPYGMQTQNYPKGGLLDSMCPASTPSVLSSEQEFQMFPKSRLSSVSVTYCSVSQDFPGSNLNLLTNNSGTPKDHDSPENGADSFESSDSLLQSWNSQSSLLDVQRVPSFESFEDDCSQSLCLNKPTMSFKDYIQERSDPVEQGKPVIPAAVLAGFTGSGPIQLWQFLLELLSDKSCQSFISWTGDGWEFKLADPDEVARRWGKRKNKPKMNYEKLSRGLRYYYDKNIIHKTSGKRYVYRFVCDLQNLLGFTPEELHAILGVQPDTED
# Outline: as §1
# SPDEF = target: T9, SPDEF (Homo sapiens, UniProt O95238 1-335); conditions: protein: recombinant; tags: N-terminal GST; dsDNA, one strand shown
# T9 sequence: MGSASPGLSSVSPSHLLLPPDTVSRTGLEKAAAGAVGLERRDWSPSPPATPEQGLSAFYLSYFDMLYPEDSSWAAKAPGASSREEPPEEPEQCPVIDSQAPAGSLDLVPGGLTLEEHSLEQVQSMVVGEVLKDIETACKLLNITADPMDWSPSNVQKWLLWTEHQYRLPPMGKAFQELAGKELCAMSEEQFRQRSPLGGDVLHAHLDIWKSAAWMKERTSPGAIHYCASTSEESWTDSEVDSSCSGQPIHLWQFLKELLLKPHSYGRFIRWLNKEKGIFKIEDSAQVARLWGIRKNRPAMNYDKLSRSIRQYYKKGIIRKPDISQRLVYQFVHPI
# Outline: as §1
# ETV7 = target: T10, ETV7 (Homo sapiens, UniProt Q9Y603 1-341); conditions: protein: recombinant; tags: N-terminal GST; dsDNA, one strand shown
# T10 sequence: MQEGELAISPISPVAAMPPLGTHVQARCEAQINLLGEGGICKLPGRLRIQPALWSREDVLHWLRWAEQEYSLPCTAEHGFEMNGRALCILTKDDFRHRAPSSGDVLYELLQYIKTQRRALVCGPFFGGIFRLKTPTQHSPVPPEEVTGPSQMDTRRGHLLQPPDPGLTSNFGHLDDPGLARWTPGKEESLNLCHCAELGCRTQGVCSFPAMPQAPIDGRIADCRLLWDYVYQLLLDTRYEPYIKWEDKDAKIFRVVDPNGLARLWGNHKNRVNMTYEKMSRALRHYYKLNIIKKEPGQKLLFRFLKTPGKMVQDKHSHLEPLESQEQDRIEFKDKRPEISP
# Outline: as §1
# ELF5 = target: T11, ELF5 (Homo sapiens, UniProt Q9UKW6-2 1-255); conditions: protein: recombinant; tags: N-terminal GST; dsDNA, one strand shown
# T11 sequence: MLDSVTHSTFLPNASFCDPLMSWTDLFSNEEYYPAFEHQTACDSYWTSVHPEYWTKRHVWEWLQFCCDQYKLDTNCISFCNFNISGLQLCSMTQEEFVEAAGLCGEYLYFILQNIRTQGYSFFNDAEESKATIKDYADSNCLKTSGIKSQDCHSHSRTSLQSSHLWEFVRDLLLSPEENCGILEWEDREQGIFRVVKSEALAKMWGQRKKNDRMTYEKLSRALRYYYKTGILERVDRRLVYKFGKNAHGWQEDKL
# Outline: as §1
# ETV3 = target: T12, ETV3 (Homo sapiens, UniProt P41162-2 1-143); conditions: protein: recombinant; tags: N-terminal GST; dsDNA, one strand shown
# T12 sequence: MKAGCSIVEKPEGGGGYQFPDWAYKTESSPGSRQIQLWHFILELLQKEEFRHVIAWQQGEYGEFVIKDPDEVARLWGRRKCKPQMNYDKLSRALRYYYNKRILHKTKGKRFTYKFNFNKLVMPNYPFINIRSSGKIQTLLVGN
# Outline: as §1
# ETV6 = ETV6 (Homo sapiens, UniProt P41212 1-452); conditions: protein: recombinant; tags: N-terminal GST; dsDNA, one strand shown
# Sequence of ETV6 (P41212 whole entry): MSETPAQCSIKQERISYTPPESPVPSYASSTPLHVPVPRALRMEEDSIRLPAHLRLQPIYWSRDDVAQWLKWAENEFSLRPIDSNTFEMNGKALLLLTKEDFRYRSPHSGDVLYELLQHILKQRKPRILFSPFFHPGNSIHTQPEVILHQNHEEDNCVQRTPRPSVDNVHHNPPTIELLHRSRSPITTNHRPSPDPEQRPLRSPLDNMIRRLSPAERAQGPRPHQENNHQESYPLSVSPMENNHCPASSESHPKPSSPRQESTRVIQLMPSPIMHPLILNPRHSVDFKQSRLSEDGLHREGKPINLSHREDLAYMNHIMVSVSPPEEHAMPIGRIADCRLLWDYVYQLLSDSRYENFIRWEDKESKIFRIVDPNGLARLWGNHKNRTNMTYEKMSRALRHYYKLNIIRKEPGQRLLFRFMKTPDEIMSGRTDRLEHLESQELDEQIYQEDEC
# Outline: as §1
sequence,measurement,setting,value
TAATAT,binding signal,FEV,"1.25 fold enrichment (6-mer frequency, TF over GST control)"
same,binding signal,ETV5,"1.26 fold enrichment (6-mer frequency, TF over GST control)"
same,binding signal,HSF1,"1.58 fold enrichment (6-mer frequency, TF over GST control)"
same,binding signal,SPIC,"1.16 fold enrichment (6-mer frequency, TF over GST control)"
same,binding signal,ELF4,"1.28 fold enrichment (6-mer frequency, TF over GST control)"
same,binding signal,ELK4,"1.37 fold enrichment (6-mer frequency, TF over GST control)"
same,binding signal,ETV2,"1.31 fold enrichment (6-mer frequency, TF over GST control)"
same,binding signal,ELF3,"1.25 fold enrichment (6-mer frequency, TF over GST control)"
same,binding signal,CRX,"2.01 fold enrichment (6-mer frequency, TF over GST control)"
same,binding signal,ETV1,"1.27 fold enrichment (6-mer frequency, TF over GST control)"
same,binding signal,ERF,"1.35 fold enrichment (6-mer frequency, TF over GST control)"
same,binding signal,ETV3L,"1.34 fold enrichment (6-mer frequency, TF over GST control)"
same,binding signal,ETS2,"1.24 fold enrichment (6-mer frequency, TF over GST control)"
same,binding signal,SPDEF,"1.23 fold enrichment (6-mer frequency, TF over GST control)"
same,binding signal,ETV7,"1.35 fold enrichment (6-mer frequency, TF over GST control)"
same,binding signal,ELF5,"1.22 fold enrichment (6-mer frequency, TF over GST control)"
same,binding signal,ETV3,"1.23 fold enrichment (6-mer frequency, TF over GST control)"
same,binding signal,ETV6,"1.23 fold enrichment (6-mer frequency, TF over GST control)"

# Source: publication PMC7862700, “An all-to-all approach to the identification of sequence-specific readers for epigenetic DNA modifications on cytosine”
